The panel holds about 83,000 compounds, 20% with a hit somewhere; the sample as a whole holds those more often.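 48-hour exposure, single concentration, 96-well plates; percent growth endpoint where 0 means no net growth. Active: below 10.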 A number with no mark means an inactive call. Calls of active or inactive are those of the source.
Experiments:
Assay in all cases: NCI-60 one-dose screen, 48 h (100 = growth as untreated, 0 = no growth, -100 = all killed)
Details in all cases: 10 µM unless noted
NCI-H23 lung = test system: NCI-H23 lung
NCI-H226 lung = test system: NCI-H226 lung
NCI-H322M lung = test system: NCI-H322M lung
HOP-62 NSCLC = test system: HOP-62 NSCLC
NCI-H460 lung = test system: NCI-H460 lung
HOP-92 NSCLC = test system: HOP-92 NSCLC
NCI-H522 lung = test system: NCI-H522 lung
A549/ATCC NSCLC = test system: A549/ATCC NSCLC
786-0 renal = test system: 786-0 renal
COLO 205 colon = test system: COLO 205 colon

Row | SMILES | growth (NCI-H23 lung) | growth (NCI-H226 lung) | growth (NCI-H322M lung) | growth (HOP-62 NSCLC) | growth (NCI-H460 lung) | growth (HOP-92 NSCLC) | growth (NCI-H522 lung) | growth (A549/ATCC NSCLC) | growth (786-0 renal) | growth (COLO 205 colon)
1 | CCCCCN(CCCCC)CC(O)c1c(Cl)ccc2ccccc12 (stereo not given) | 54.1% | 70.4% | 71.2% | 80.5% | 66.5% | 68.1% | 79% | 67.6% | 71.7% | 72.9%
2 | COC(CCP(=O)(c1ccccc1)c1ccccc1)(C(=O)c1ccccc1)c1ccccc1 (stereo not given) | 77.3% | 85.7% | 72.8% | 88% | 50% | -8.84% (active) | 28.9% | 48.1% | 89.4% | 62.4%
3 | CCN1CCN(C(=O)[C@]23CC[C@@H](C)[C@H](C)[C@@H]2C2=CC[C@@H]4[C@@]5(C)C/C(=C/c6ccncc6)C(=O)C(C)(C)[C@@H]5CC[C@@]4(C)[C@]2(C)CC3)CC1 | 20.8% | 24.7% | 53.2% | 33.2% | -6.85% (active) | 45.2% | 23.4% | 25.5% | 19.6% | -15.6% (active)
4 | Cc1ccc(Nc2oc(-c3ccccc3)nc2[P+](c2ccccc2)(c2ccccc2)c2ccccc2)cc1 | -51.8% (active) | -13.8% (active) | -21.6% (active) | -51.1% (active) | -81.7% (active) | -44.8% (active) | -57.4% (active) | -25% (active) | -77.5% (active) | -34.7% (active)
5 | COc1ccc(-n2c(=O)n(-c3ccc(-c4nc5ccc(F)cc5s4)cc3)c(=O)c3cccnc32)cc1 | 89.9% | 105% | 102% | 89.2% | 110% | 118% | 88.8% | 96.5% | 99.5% | 106%
6 | Cc1ccc(C(=O)Nc2ccc(CN3CCN(C)CC3)c(C(F)(F)F)c2)cc1C#Cc1cnc(N)c2ccccc12 | -46% (active) | 21.6% | 17% | 15% | -86.8% (active) | -14.8% (active) | -44.3% (active) | -65.7% (active) | -77.4% (active) | -66.3% (active)
7 | Nc1cc(-c2ccc(Cl)cc2)nn1-c1nc(-c2ccc(Br)cc2)cs1 | 100% | 96.3% | 93.3% | 97.9% | 105% | 90% | 84.2% | 88.1% | 93.6% | 100%
8 | N#Cc1c(-c2ccc(F)cc2)cc(-c2cccc(Cl)c2)[nH]c1=O | 62.8% | 54.1% | 75.2% | 28% | 86.8% | 29.7% | 57.9% | 46.3% | 42.1% | 116%
9 | O=S(=O)(Nc1ccc(Br)cc1)c1ccc(-c2cnc(C3CC3)o2)cc1 | 40.8% | 67.3% | 61.9% | 27.1% | 12.8% | 43% | 11% | 40.1% | 37.8% | 23.9%
10 | CC1=C([Se]CC(OC(=O)[C@@H](CO)NC(=O)OC(C)(C)C)C(=O)NCCCCCC(=O)OCc2ccccc2)C(=O)c2ccccc2C1=O (stereo not given in full) | -77.8% (active) | -85.4% (active) | -74% (active) | -100% (active) | -4.97% (active) | -75.3% (active) | -94.6% (active) | -24% (active) | -97.3% (active) | 10.2%
11 | CCCCN(CCC#N)C(N)=O | 115% | 103% | 107% | 105% | 108% | 97.2% | 105% | 109% | 92% | 120%
12 | O=C(Nc1cccc(Cl)c1)Oc1c(Cl)c(Cl)c(Cl)c(Cl)c1Cl | 88.1% | 83.8% | 109% | 81.7% | 101% | 58.7% | 83.9% | 96.8% | 97.9% | 101%
13 | CCCS(=O)(=O)Nc1cccc(Nc2ncnc3cc(NC(=O)CCl)ccc23)c1Cl | -52.2% (active) | -18.3% (active) | 3.52% (active) | -77.3% (active) | -41.1% (active) | -85.9% (active) | -60% (active) | -5.2% (active) | -88.2% (active) | -68.9% (active)
14 | CN(C)CCOc1nc2c3cc([N+](=O)[O-])ccc3nn2c2ccccc12 | 36.7% | 65.3% | 59.6% | 30.2% | 4.99% (active) | 57.3% | 46.2% | 12.7% | 22.7% | 33.9%
15 | COC(=O)CNC(=O)c1ccc(NC(=O)c2[nH]c(C)c(Cl)c2Cl)c(O[C@H]2CCNC2)c1 | 98.7% | 104% | 109% | 95.6% | 108% | 99% | 97.7% | 105% | 102% | 110%
16 | Cc1ccccc1NC(=O)c1sc2nc3c(cc2c1N)CCCC3 | 47.2% | 63.4% | 51.1% | 27.4% | 11% | 17.3% | 11.1% | 34.3% | 33.7% | 15.5%
17 | [2H]C([2H])([2H])Oc1c(F)cccc1/C=C/C(=O)/C=C(O)/C=C/c1cccc(F)c1OC([2H])([2H])[2H] | 86.1% | 108% | 102% | 110% | 99.1% | 89.4% | 87.4% | 90.9% | 103% | 114%
18 | CCCCCCCCCCCCCC[n+]1ccc2c(C)c3c(c(C)c2c1)c1cc(O)ccc1n3CC | -64% (active) | -40.5% (active) | -62% (active) | -57.1% (active) | -67.7% (active) | -84.4% (active) | -42.9% (active) | 7.99% (active) | -73.4% (active) | -69.9% (active)
19 | CC(C)C(=O)Nc1ncc(C(=O)NCCN(Cc2ccccc2)C(=O)c2ccc(S(=O)(=O)Nc3ccccc3)cc2)s1 | 97.3% | 98% | 98.9% | 94.3% | 99.8% | 106% | 83.6% | 103% | 96.6% | 118%
20 | CCCN1C2CCC1/C(=C\c1ccc(OC)cc1)C(=O)/C2=C/c1ccc(OC)cc1 | 67.5% | 71.5% | 92% | 89.1% | 76.9% | 58.1% | 51.2% | 72.6% | 85.2% | 76%
21 | O=C1/C(=C/c2ccc(-c3ccc(Cl)cc3)o2)SC(=S)N1CCc1ccc(O)cc1 | 81.3% | 84.1% | 70.3% | 46.8% | 9.88% (active) | 55.3% | -18.8% (active) | 17.6% | 60.9% | 16.8%
22 | NC(=O)[C@@H]1Cc2ccccc2CN1C(=O)c1ccc2c(c1)Cc1ccccc1-2 | 89.4% | 83.2% | 103% | 108% | 91.5% | 92.9% | 66.9% | 64.9% | 97.8% | 105%
23 | O=C1N/C(=N/N=C(c2ccccc2)c2ccccc2)S/C1=C\c1ccc(Br)cc1 | 94.1% | 84.7% | 95% | 98.1% | 98.4% | 92.3% | 69.6% | 74.7% | 98% | 104%
24 | CS(=O)(=O)c1ccc(/C(=N/NC(N)=S)c2ccc(F)cc2)cc1 | 97.9% | 107% | 104% | 105% | 102% | 112% | 99.6% | 108% | 102% | 116%
25 | CCOC(=O)/C(=C/c1ccc([N+](=O)[O-])cc1)C(=O)c1ccccc1 | 48% | 21.3% | 73.5% | 76.5% | 55.2% | 32.4% | -24.7% (active) | 71.5% | 17.2% | 4.21% (active)
26 | CCc1ccc(Cc2cnc(NC(=O)c3cc(C)oc3C)s2)cc1 | 52.8% | 66.3% | 56.8% | 56.9% | 18.6% | 45% | 19.6% | 34.7% | 41.2% | 48.6%

From PubChem BioAssay (NCI)
